Source: PubChem (National Center for Advancing Translational Sciences (NCATS))
Pf Dd2 inh: blocks in vitro growth of P. falciparum Dd2. P. falciparum Dd2 growth, SYBR Green, 72 h. Potency, µM (doses to about 28.9 µM), most hits filed as inhibitors. 120,000 tested, 4.3% active; active = well fitted inhibition curve with a large enough effect; note: nearly all actives have a fitted effect of over 65% in size
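Infected erythrocytes (Dd2, 0.3% parasitemia, 2.5% hematocrit final) are added to compound in RPMI-1640/Albumax II medium, grown 72 h at 37C in low oxygen, then lysed with saponin/Triton-X containing SYBR Green and read by fluorescence.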
Each line names hits and unclear results; the compound was inactive in the other large screens. Only a selection was taken, and hits are over-represented in it overall.

Cc1cccc(C)c1OCc1nc2c3c(-c4ccccc4)c(-c4ccccc4)oc3ncn2n1	none
CCOc1ccc(-c2cn3c(n2)sc2cc(C(=O)N4CCCC(C)C4)ccc23)cc1 (centres undefined)	Pf Dd2 inh 7.1µM
COc1ccc(-c2noc([C@@H]3C[C@H](NCc4ccccn4)CN3C)n2)cc1	Pf Dd2 inh 10µM
CC(C)c1ccc(CN2CCc3nc(N4CCN(C)CC4)[nH]c(=O)c3CC2)cc1	none
O=C(Nc1ccccc1Cl)N1CCC2(CC1)Oc1ccccc1C(=O)N2Cc1ccc(F)cc1	Pf Dd2 inh 14.1µM
COc1ccc(-c2nc(C)nc3c2CN(C(=O)c2ccccn2)CC3)cc1	none
CCOc1ccc(-n2c(SCC(=O)NC3CCCCC3)nc3c([nH]c4ccccc43)c2=O)cc1	none
CCOc1ccccc1C(=O)Nc1ccc2nc3c(c(Nc4ccc(OC)c(OC)c4)c2c1)CCCC3	Pf Dd2 inh 1.1µM
CC(=O)N(C1CCOCC1)C1CCN(C(=O)Nc2ccccc2)CC1	none
CCCNC(=O)N1CCC(O)(c2csc(CN3CC[C@@H](O)C3)n2)CC1	none
COc1ccccc1NC(=O)NC1CC(=O)N(Cc2cccc(F)c2)C1 (centres undefined)	none
CS(=O)(=O)N1CCCCCNC(=O)CC1c1ccccc1 (centres undefined)	none
COc1ccccc1Nc1nn2c(=O)c3ccc(C(=O)Nc4ccc(F)cc4)cc3nc2s1	none
COC(=O)CNC(=O)c1nc(-c2cccc(C(F)(F)F)c2)c2cnccn12	none
CCN(CC)c1cc(CCC(=O)N2CCN(c3cccc(OC)c3)CC2)ccn1	none
COc1ccc(NC(=O)Cn2cnc3sc(C)c(S(=O)(=O)N4CCN(C)CC4)c3c2=O)cc1Cl	none
CC(C)NC(=O)N(C1CC1)C1CCOC2(CCN(C(=O)NCc3ccccc3)CC2)C1 (centres undefined)	none
Cn1cc(CN2CCN(C(c3ccccc3)c3ccccc3)CC2)cc1C#N	Pf Dd2 inh 3.16µM
COCCC(=O)N1CCC(N2C(=O)C3(CCCCC3)C2c2ccccc2)CC1 (centres undefined)	none
O=C1NCCCCCCN(C(=O)Cc2cccc(F)c2)[C@H]2CCC[C@@H]12	none
Cc1ccc(N2C(=O)N(CC(=O)C(C)(C)C)c3ccccc3S2(=O)=O)cc1C	none
CCOc1ccccc1CN1CCCCCCNC(=O)CC1	none
CCN(CC)Cc1nc(C2(O)CCN(Cc3ccc(C(F)(F)F)cc3)CC2)cs1	Pf Dd2 inh 11.2µM
COC(=O)c1ccc(NC(=O)c2cnc(-c3ccc(C)cc3)nc2-c2ccncc2)cc1	none
Cc1ccc(C(=O)N2CCCC(c3nc(CCOCC4CCCC4)no3)C2)cn1 (centres undefined)	none
COc1cccc(-c2ccc3c(N)c(C(=O)Nc4ccccc4C)sc3n2)c1	none
C=CCNC(=O)[C@@H]1Cc2cn(Cc3ccncc3)c3cccc(c23)[C@H](CC(C)C)N1	none
CCc1ccc2c(c1)NC(c1ccc(C)cc1)=NC(c1cccs1)=N2	Pf Dd2 inh 13µM
O=C(CSc1nc2c([nH]c3ccccc32)c(=O)n1-c1ccccc1)N1CCCCCC1	none
O=C1NC(C(=O)NCc2cccc(C(F)(F)F)c2)Cn2cccc21 (centres undefined)	none
OCc1cccc(-c2ccc3ncc(Nc4cccc(F)c4)n3n2)c1	none
COC(=O)c1sc(-c2ccccc2)cc1NC(=O)Nc1ccccc1Cl	Pf Dd2 inh 11.2µM
COc1ncccc1Nc1cnc2ccc(N(C)C)nn12	none
Fc1ccc(-c2cnc([C@@H]3COCCN3Cc3ncc[nH]3)[nH]2)cc1	none
CCNC(=O)CCc1cc2ccc(C)cc2[nH]c1=O	none
O=C(N[C@H](c1ccccn1)C1CC(O)C1)C1(c2ccc(Cl)cc2)CCC1 (some centres undefined)	none
Cc1ccc(-c2ccc3nnc(CNC(=O)CNC(=O)c4ccccc4)n3n2)cc1	none
FC(F)(F)Oc1ccc2c(c1)NC(c1ccncc1)=NC(c1cccs1)=N2	none
CCOc1ccc(NC(=O)CSc2nc3c([nH]c4ccccc43)c(=O)n2-c2cc(C)cc(C)c2)cc1	none
CN1CCN(Cc2nc(C3(O)CCN(C(=O)N4CCOCC4)CC3)cs2)CC1	none
O=C(NCc1cccc(Br)c1)C1CCN(c2cnc3nccnc3c2)CC1	none
CC1(COc2ccc(-c3nc(COc4ccccc4)no3)cn2)CCCNC1 (centres undefined)	none
CCN(Cc1noc(C2CCC2)n1)C(=O)C(C)Oc1ccc2ccccc2c1 (centres undefined)	none
CCN1C(=O)C2(CCN(S(=O)(=O)c3ccc4c(c3)CCC4)CC2)c2ccccc21	none
Cc1ccc(CNC(=O)N2CCCC(Cc3nncn3-c3ccccc3)C2)cc1 (centres undefined)	none
CCOc1ccc(C2c3c(-c4ccc(C)cc4)n[nH]c3C(=O)N2c2ccc(Cl)cc2)cc1 (centres undefined)	Pf Dd2 inh 10µM
Cc1ccc(CN2CC[C@@H]3[C@H]2C(=O)NC[C@H](CCC(=O)Nc2ccccc2)N3C)cc1	Pf Dd2 inh 11µM
O=C1OCC2(CCN([S+](=O)([O-])c3ccccc3)C2)N1CCN1CCOCC1 (centres undefined)	none
O=C(Nc1cccc(F)c1)N1C[C@@H]2C[C@H](C1)c1ccc(-c3cccc(C(F)(F)F)c3)c(=O)n1C2	none
COc1ccc(OC)c(CNC(=O)c2ccc3c(c2)c(C)c(C)n3C)c1	none
Cc1noc([C@H]2CCN(S(=O)(=O)c3ccc4c(c3)CCC4)C[C@H]2NC(=O)C2CC2)n1	none
CCN1CCC2(CCC1=O)CN(Cc1cc(C#N)n(CC)c1)CCN2C (centres undefined)	none
O=C(C1CC1)N(C1CCOCC1)C1CCN(S(=O)(=O)c2ccc(F)c(Cl)c2)CC1	Pf Dd2 inh 10µM
CN(C)CCN(Cc1ccsc1)C(=O)[C@H]1CCC[C@H](O)C1	none
CCOC(=O)c1ccccc1NC(=O)Cn1c2ncccc2c(=O)n1-c1ccccc1	none
Cc1nn(C)c(C)c1S(=O)(=O)N(CC(=O)NCCc1ccc(Cl)cc1)c1ccc(C(C)C)cc1	Pf Dd2 inh 11.2µM
CC(C)(C)OC(=O)N1CC(NCc2ccc(-c3ccc(OC(F)(F)F)cc3)cc2)C1	Pf Dd2 inh 10µM
O=C(c1cccc(-n2cccn2)c1)N1CCOCC(O)(CN2CCCC2)C1 (centres undefined)	none
O=C(Nc1nc2n(n1)C(c1ccccc1)C=C(c1ccccc1)N2)c1ccc(Cl)c([N+](=O)[O-])c1 (centres undefined)	Pf Dd2 inh 8.9µM
Cc1ccccc1Oc1c(CCC(=O)N2CCSCC2)c(C)nn1-c1ccc(F)cc1	none
CN(CC1CCOCC1)C(=O)c1ccc(Br)o1	none
COc1cccc(CN2C(=O)OC3(CCN(C(=O)Cc4cccc(F)c4)CC3)C2(C)c2cccnc2)c1 (centres undefined)	none
Cn1cc(C(=O)NCC2CN(C(=O)c3ccccc3)CC23CN(c2ccccc2)C3)cn1 (centres undefined)	none
O=C(Cc1cccc(F)c1)Nc1ccc(-c2nnc3n2CCCC3)cc1	none
COCCNC(=O)Cn1cnc2sc(C)c(S(=O)(=O)N3CCN(c4ccccc4OC)CC3)c2c1=O	none
O=C(COc1ccccc1)NC1CCN(c2cc(C(F)(F)F)ncn2)CC1	none
COc1cccc(N2CC(NC(=O)C3CCCC3)CC2=O)c1 (centres undefined)	none
CCOC(=O)c1cc(-c2ccccc2)n(CC(=O)NCc2ccccc2)c1C	none
CN1CCN(C)C2(CCN(C(=O)c3cn4cc(Cl)ccc4n3)CC2)C1	none
CCc1ccc(NC(=O)CC2C(=O)N(c3ccc(C)cc3)C(=O)N2CCc2ccncc2)cc1 (centres undefined)	Pf Dd2 inh 6.31µM
CC(=O)c1cccc(-n2c(=O)c3c4c(sc3n(Cc3ccccc3Cl)c2=O)CN(C(C)=O)CC4)c1	none
CCOC(=O)C1=C(C)N=C2SC=C(CC(=O)NC(C)CC)N2C1c1cccc([N+](=O)[O-])c1 (centres undefined)	none
CCOc1ccc(NC(=O)c2sc3nc4n(c(=O)c3c2C)CCCC4)cc1	none
COc1ccc(CN2CC[C@H](CNC(=O)C3CC3)[C@H](N(C)C)C2)c(OC)c1	none
O=C(COc1cccc(-c2nnc3n2CCCC3)c1)NCc1ccccc1	none
COC(=O)[C@@H]1Cc2ncn(C)c2CN1C(=O)c1ccc(F)cc1	none
FC(F)(F)c1ccc(N2C3CCC2CN(Cc2ccc(-c4cncnc4)cc2)C3)cc1	none
